PubChem BioAssay (NCI)
About 83,000 compounds went through this panel and 20% of them were active in at least one assay; those are over-represented in the sample as a whole.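 Cells were grown in 96-well plates and exposed to the test compound at a single concentration for 48 hours; results are reported as percent growth, with values below 10 considered active.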 The source made the active and inactive calls.

test system: HL-60(TB) leukemia; assay: NCI-60 one-dose screen, 48 h (100 = growth as untreated, 0 = no growth, -100 = all killed); settings: 10 µM unless noted

| Structure (SMILES) | growth |
| --- | --- |
| COC1=CC(c2ccc[nH]2)=N/C1=C\c1[nH]c(C)c(CC(=O)OCc2ccccc2)c1C | -29.2% (active) |
| Nc1ncc(-c2ccc3ncnc(Nc4ccc(F)c(Cl)c4)c3c2)cn1 | 103% (inactive) |
| COc1ccc(NC(=O)c2nc(-c3cc(OC)c(OC)c(OC)c3)n(-c3cccc4ccccc34)n2)cc1OC | 10% (inactive) |
| NC(=O)C1=C[C@H]2[C@H]3C=C[C@@]2(O)C(=O)O[C@@H]3O1 | 41.6% (inactive) |
| CCCCCCNC(=O)Oc1ccc(/C(=C(\C)c2ccccc2)c2ccc(OCCN(CC)CC)cc2)cc1 | 9.56% (active) |
| O=C1C=C(Nc2ccc([N+](=O)[O-])cc2)c2ccccc2C1=O | 3.59% (active) |
| COc1cccc2c1C(=O)c1c(O)c3c(c(O)c1C2=O)C[C@@](O)(/C(C)=N/NC(=O)c1ccc(Cl)cc1)C[C@@H]3OC1CC(N)C(O)C(C)O1 (stereo not given in full) | -53.4% (active) |
| CCCCCCCSc1ccc(C(=O)O)cc1 | 98.6% (inactive) |
| O=C1/C(=C/c2ccccc2F)CNC/C1=C\c1ccccc1F | -42.9% (active) |
| COc1ccc(/C(=N/O)c2cc(OC)c(OC)c(OC)c2)c(OC)c1N | -24.6% (active) |
| COc1cc(-c2cc(-c3nc4ccc(F)cc4[nH]3)[nH]n2)cc(OC)c1OC | -35% (active) |
| COc1cc(C2=C(c3cn(C)c4ccccc34)COC2=O)cc(OC)c1OC | -1.28% (active) |
| CCN(C(=O)Nc1ccccc1Cl)c1ccccc1 | 113% (inactive) |
| COc1ccc2c(c1)C(=O)/C(=C/c1cccc(OCC(=O)c3ccc([N+](=O)[O-])cc3)c1)CO2 | -46.6% (active) |
| N#C/C(=N\Nc1ccc(Cl)cc1)C(=O)Nc1cc(-c2ccccc2)nn1-c1ccccc1 | 27.5% (inactive) |
| C#CCn1c(C)cc(C)c(C#N)c1=O | 101% (inactive) |
| Nc1c(C(=O)Nc2cccc3ncccc23)sc2nc3c(cc12)CN(Cc1ccccc1)CC3 | 48.6% (inactive) |
| Cc1cc(N[C@@H]2CCC[C@H](Nc3ccnc4cc(Cl)ccc34)C2)nc(N2CCCCCC2)n1 | -72.5% (active) |
| O=c1[nH]c(=S)[nH]c(O)c1/C=C1\C=Nc2ccccc21 | 90.4% (inactive) |
| C=C(C)[C@@H]1CC[C@]2(C(=O)OC)CC[C@]3(C)[C@H](CC[C@@H]4[C@@](C)(CCc5nn[nH]n5)[C@H](C(=C)C)CC[C@]43C)[C@@H]12 | -11% [100 µM] (active) |

| Structure (SMILES) | growth |
| --- | --- |
| CCN1CCN(c2nc3ccccc3c3c(=O)c4ccccc4sc23)CC1 | 76.4% (inactive) |
| O=NN(CCCl)C(=O)Nc1ccc(NC(=O)N(CCCl)N=O)cc1 | 94.8% (inactive) |
| C=CC1=NC(C)(C)CC(C)O1 (stereo not given) | 96.7% (inactive) |
| Cc1cccc2c(=O)c3c(sc12)c(NCCNCCO)nc1ccccc13 | -58.4% (active) |
| COc1nc2c(c(=O)n1C)CN(Cc1ccccc1)C=N2 | 92.9% (inactive) |
| COc1cc(C(=O)Nc2cc(OC)c3ccn(C)c3c2)cc2c1C[C@]1(C)CC[C@@H](O)C(C)(C)[C@H]1O2 | 1.14% (active) |
| CSc1ncnc2c1ncn2C1CCCO1 (stereo not given) | 99.9% (inactive) |
| COc1ccc(C2CC(c3ccc(Nc4nc(Nc5ccc(F)cc5)nc(Nc5ccc(Cl)cc5)n4)cc3)=NN2C(C)=O)cc1 (stereo not given) | 206% (inactive) |
| Cn1nc(CC#N)c2c(=N)n(N)cnc21 | 84.4% (inactive) |
| CCOC(=O)c1c(C)nc2c(c1N)/C(=C/c1ccccn1)C(=O)N2Cc1ccccc1 | -5.96% (active) |
| COCCn1cc(-c2csc(-c3c[nH]c4ccccc34)n2)c2cccnc21 | 14.1% (inactive) |
| O=C(Oc1ccccc1[N+](=O)[O-])C1CCCN1C(=O)OCc1ccccc1 (stereo not given) | 58.9% (inactive) |
| CCOc1ccccc1-n1c(CN2CCN(C(=O)COc3ccc(CNCCCCCCN4C5CCCC4CC(OC(=O)Nc4cc(C)ccc4OC)C5)cc3)CC2)nc2ccccc2c1=O (stereo not given) | -76% (active) |
| C=C[C@@H]1C[C@H](O)Cc2cc(F)ccc2N1 | -2.59% (active) |
| CCN(CC)CCC(CNc1c(C)cnc2cc(Cl)ccc12)c1ccc(Cl)cc1 (stereo not given) | 52.5% (inactive) |
| CCCCCCCCCN1C(=O)/C(=c2\sc3n(c2=O)C2C(NN=3)N(CC)C(=O)N2CC)c2ccccc21 (stereo not given) | 84.1% (inactive) |
| O=C1CC(c2nc3ccccc3[nH]2)CN1C1CCCCC1 (stereo not given) | 101% (inactive) |
| COc1cc(Oc2cc(-c3cccnc3)ccc2NC(=O)Nc2ccc(F)cc2F)cc(OC)c1OC | 91.3% (inactive) |
| O=C(CSc1nnnn1-c1ccccc1)Nc1ccc(Oc2ccccc2)cc1 | 110% (inactive) |
| COc1cc2c(cc1OCCCN1CCN(CCCOc3cc4c(cc3OC)C(=O)N3CC(F)(F)C[C@H]3C=N4)CC1)N=C[C@@H]1CC(F)(F)CN1C2=O | 15.7% (inactive) |
